Results filed as inconclusive are left out. Calls follow the shape of the dose curve; as a rule, active = well fitted curve in either direction with a large enough effect (not every such curve was filed as active); inconclusive = small, poorly fitted or top-dose-only effect, or another doubt; inactive = flat fitted curve, though single readings scatter.
test: AP1 Signaling Pathway (AID 357); details: ME-180 (cervical carcinoma) AP-1-bla reporter, EGF-induced, beta-lactamase ratio, 5 h; at 17.2 µM (top of the series) unless noted;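 also: ME-180 reporter cells stimulated with EGF at its EC50 level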
Procedure, shortened: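 First, ME-180 AP-1-bla cells were cultured overnight at 37 °C in low-serum Opti-MEM. Next, titrated compounds with EC50 EGF were incubated 5 hours. Finally, CCF4 was added for 2.5 hours and the 460/530 nm ratio recorded.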
% is scaled to controls: 0 for no effect and ±100 for the full control effect.

Activity change, negative = inhibition, inactive:
CCCCSc1nnc2n(CCc3ccccc3)c(=O)c3c4c(sc3n12)COC(C)(C)C4 -9.1%
Nc1c2c(nc3ccccc13)N(C1CCCCC1)CC2 13.8%
C=CCNc1nc(N2CCCCC2)c(C#N)c2c1CN(Cc1ccccc1)CC2 1.37%
Cc1cc(N2C(=O)C(=O)/C(=C(/O)c3ccccc3)C2c2cccc(Br)c2)no1 (stereo not given) -11.1%
COC(=O)CN(c1nc(C)c(Br)c(OC)n1)S(=O)(=O)c1ccc(C)cc1 -6.01%
COc1ccc(Nc2cc(C)nc3ccccc23)cc1 10.5%
Cc1ccc(S(=O)(=O)c2cc3c(=O)n4ccccc4nc3n(C)c2=N)cc1 23.8%
CCOc1ccc2c(C)nc(NC3=NC(C)(C)C=C(C)N3)nc2c1 26.3%
O=S(=O)(c1cccc(-c2csc(-c3ccccc3)n2)c1)N1CCOCC1 -13.8%
N#Cc1c(N2CCOCC2)nc(N2CCCCC2)c2c1CCN(C1CCCCC1)C2 -8.29%
C=CCn1c(=O)c(C(=O)NCCN(CC)CC)c(O)c2ccccc21 14.7%
CCCSc1nnc2n(-c3ccccc3OC)c(=O)c3c4c(sc3n12)CCC4 3.26%
CC(=O)OCC(=O)[C@@]1(O)CC[C@H]2[C@@H]3CCC4=CC(=O)CC[C@]4(C)[C@H]3[C@@H](O)C[C@@]21C 11.1%
CN1CCN(c2nc3c(c(=O)n(C)c(=O)n3C)n2Cc2cccc3ccccc23)CC1 -9.31%
O=C(c1ccc(F)cc1)N1CCC(N2CCCCCC2)CC1 -5.56%
CCCCNC(=O)C(C#N)c1nc2ccccc2nc1N1CCN(Cc2ccc3c(c2)OCO3)CC1 (stereo not given) -18.8%
Cn1nnc2c(sc3nc(N4CCOCC4)c4c(c32)CCCC4)c1=O -0.625%
O=S(=O)(c1ccc(Cl)cc1)N1CCC(N2CCCCCC2)CC1 9.12%
COc1ccc(Cn2c(N)c(C#N)c3nc4ccccc4nc32)cc1OC -3.62%
Cc1ccc(S(=O)(=O)/C(C#N)=C/c2c(N3CCN(C)CC3)nc3c(C)cccn3c2=O)cc1 9.07%
CCCCCc1ccc(-c2ccc(=O)[nH]n2)cc1 7.59%
C=CCOn1c(=O)c(-c2cc3ccccc3o2)[n+]([O-])c2ccccc21 -28.9%
CCOC(=O)/C(C#N)=C1\Nc2ccccc2N=C1N(CC(C)C)CC(C)C 11.2%
COc1ccc(-n2c(SCC(N)=O)nc3sc4c(c3c2=O)CCN(C)C4)cc1 -7.72%
CCCc1nc(N2CCCC2)c(C#N)c2c1CCCC2 -2.98%
CCOc1nc(SCCOc2ccc(C)cc2)nc(N(C)C)n1 -8.15%
CCN(CC)CCNc1nc(-c2ccco2)c2c(c1C#N)CC(C)(C)OC2 12.8%
CCN1CC2=C(OC(N)=C(C#N)C2c2ccccc2)/C(=C\c2ccccc2)C1 (stereo not given) -16.4%
Clc1ccc(Cl)c(-c2ccc(/C=N/c3ncn[nH]3)o2)c1 -20.5%
Cc1ccc2c(c1)[C@@H]1CN(C)CC[C@@H]1N2S(=O)(=O)c1ccc(F)cc1 12.8%
O=c1[nH]c(=O)n(Cc2ccco2)c2c1C(C(F)(F)F)(C(F)(F)F)N=C(c1ccco1)N2 3.52%
COc1ccc(-c2nc3c(Br)c(N)c(Br)cc3o2)cc1 4.22%
c1ccc(C2Nc3ccccc3-c3nc4ccccc4n32)nc1 (stereo not given) -3.28%
C=CC[N+](C)(C)CCCNC(=O)/C=N/O 6.86%
CCCSc1nc(N2CCCC2)c2c(c1C#N)CC(C)(C)OC2 -3.22%
COc1ccc(/C=N/n2cncn2)cc1CSc1ccccn1 -9.09%
CCC(=O)Nc1nc2ccccc2n1Cc1ccccc1C 28.7%
CCCCOc1ccc(C(=O)OC2CC(C)N(C)CC2C)cc1 (stereo not given) 5.59%
Nc1nc2n(n1)C(c1cccs1)CC(c1ccc(F)cc1)N2 (stereo not given) 5.72%
CCCc1cc(NCCCCO)n2c(nc3ccccc32)c1C#N -18.6%
